B1: Caulobacter ParB omega fusion; a variant is named by its letters at X, in order, B8GW30 (parent)
chain: MESVVVGEPGMSEGRRGLGRGLSALLGEVDAAPAQAPGEQLGGSREAPIEILQRNPDQPRRTFREEDLEDLSNSIREKGVLQPILVRPSPDTAGEYQIVAGERAWRAAQRAGLKTVPIMVRELDDLAVLEIGIIENVQRADLNVLEEALSYKVLMEKFERTQENIAQTIGKSXSHVANXMRLLXLPDEVQSYLVSGELTAXHARAIAAAADPVALAKQIIEGGLSVRETEALARKAPNLSAGKSKGGRPPRVKDTDTQALESDLSSVLGLDVSIDHRGSTGTLTITYATLEQLDDLCNRLTRGI

The full ranking holds about 81,000 sequences; the median of “one-hybrid fitness for binding parS DNA” is about -0.17, and the highest 2% start at about 0.51. Shown is part of a subset that was picked to be rich in the highest values. Where only a bound is given, the exact number is not on record here.

The variants in this test derive from B1. The test can be described thus: one-hybrid fitness for binding parS DNA (scaled: cognate 1, non-cognate 0); higher = stronger binding. The conditions noted are these: with parS DNA site. The gist of the method:
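Fitness is the rescaled log change in variant-to-wild-type read ratio, measured by Illumina sequencing of plasmids before and after bacterial one-hybrid selection. The scale puts cognate at 1 and non-cognate at 0. Selection of Caulobacter ParB libraries, four specificity codons randomised, took place in E. coli USO with a HIS3 reporter, site 19 bp from the promoter, over 48 hours at 37°C on M9-minus-histidine with 0.1 mM IPTG and 5 mM 3-AT.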
On to LLPR, for which the “one-hybrid fitness for binding parS DNA” value was no more than 0.2.
In the case of RWHN it was 0.301.
On to RWGS, for which the “one-hybrid fitness for binding parS DNA” value was found to be 0.68.
Under RWNH stands no more than 0.2.
In the case of RWNS it was 0.926; in that of RWLH, no more than 0.2; in that of RWHD, no more than 0.2.
RWHS: the “one-hybrid fitness for binding parS DNA” value turned out to be 0.894.
As to RWGP, the “one-hybrid fitness for binding parS DNA” value was no more than 0.2.
In the case of RWND it was no more than 0.2.
In the case of RWLN it was 0.313.
In the case of RWLS it was 0.8; in that of RWGH, no more than 0.2.
PKTI: the “one-hybrid fitness for binding parS DNA” value was no more than 0.2.
For VLLV, the “one-hybrid fitness for binding parS DNA” value is no more than 0.2.
In the case of HQHT it was no more than 0.2; in that of AWSC, no more than 0.2; in that of PQNR, no more than 0.2.
MNVS: the “one-hybrid fitness for binding parS DNA” value was no more than 0.2.
As to TRQG, the “one-hybrid fitness for binding parS DNA” value was no more than 0.2.
For the variant HPNK, the “one-hybrid fitness for binding parS DNA” value was no more than 0.2.
VARE: the “one-hybrid fitness for binding parS DNA” value is no more than 0.2.
Take RWCS: the “one-hybrid fitness for binding parS DNA” value was 0.756.
In the case of RWCP, the “one-hybrid fitness for binding parS DNA” value was no more than 0.2.
Under RWDS stands 0.76.
Under RWDP stands no more than 0.2.
Under RWQP stands no more than 0.2.
Take RWDN: the “one-hybrid fitness for binding parS DNA” value was no more than 0.2.
As for RWQS, the “one-hybrid fitness for binding parS DNA” value was determined as 0.868.
As for RWCN, the “one-hybrid fitness for binding parS DNA” value is no more than 0.2.
Under RWRP stands no more than 0.2.
In the case of RWRS it was 0.955; in that of RWQH, no more than 0.2.
Regarding RWRN, the “one-hybrid fitness for binding parS DNA” value stood at 0.401.
As for CKLV, the “one-hybrid fitness for binding parS DNA” value is no more than 0.2.
In the case of MLGM it was no more than 0.2; in that of PIWC, no more than 0.2.
In the case of MSNM it was no more than 0.2.
Under WLDE stands no more than 0.2.
Consider RGVA, for which the “one-hybrid fitness for binding parS DNA” value is no more than 0.2.
In the case of REVA it was no more than 0.2.
Regarding RCVA, the “one-hybrid fitness for binding parS DNA” value was determined as 0.581.
Under RSVA stands 0.515.
Under RPVA stands no more than 0.2; under SKAI, no more than 0.2.
Under SIHL stands no more than 0.2; under MVSE, no more than 0.2.
Take GMRV: the “one-hybrid fitness for binding parS DNA” value was no more than 0.2.
In the case of ETNG it was no more than 0.2; in that of CGAE, no more than 0.2; in that of RSKH, 0.274.
In the case of RSKS it was 0.883.
As to RCKD, the “one-hybrid fitness for binding parS DNA” value was no more than 0.2.
Under RSKD stands no more than 0.2.
As for RCKS, the “one-hybrid fitness for binding parS DNA” value amounted to 0.836.
For the variant RPKS, the “one-hybrid fitness for binding parS DNA” value was no more than 0.2.
In the case of AQTD it was no more than 0.2; in that of DWLL, no more than 0.2; in that of YIPE, no more than 0.2.
In the case of CIRT it was no more than 0.2; in that of PNRV, no more than 0.2.
In the case of RGIC it was 0.422.
As for RGLM, the “one-hybrid fitness for binding parS DNA” value is no more than 0.2.
For the variant RGYC, the “one-hybrid fitness for binding parS DNA” value is 0.527.
Under RGCF stands no more than 0.2; under RGPC, 0.217; under RGVC, 0.445.
With RGCK, the “one-hybrid fitness for binding parS DNA” value was no more than 0.2.
Turning to RGLR, the “one-hybrid fitness for binding parS DNA” value is no more than 0.2.
In the case of RGCC it was 0.534.
As for RGKH, the “one-hybrid fitness for binding parS DNA” value is no more than 0.2.
As to RGKC, the “one-hybrid fitness for binding parS DNA” value came to 0.833.
As for RGLC, the “one-hybrid fitness for binding parS DNA” value came out at 0.537.
Take ESDG: the “one-hybrid fitness for binding parS DNA” value is no more than 0.2.
In the case of QSSQ it was no more than 0.2; in that of TSPP, no more than 0.2; in that of RRPY, 0.315.
Consider GLPL, for which the “one-hybrid fitness for binding parS DNA” value was no more than 0.2.
Take LLVN: the “one-hybrid fitness for binding parS DNA” value was no more than 0.2.
Under YATP stands no more than 0.2.
On to THMC, for which the “one-hybrid fitness for binding parS DNA” value was no more than 0.2.
Regarding ASRN, the “one-hybrid fitness for binding parS DNA” value was no more than 0.2.
In the case of HKPA it was no more than 0.2.
Under RGDC stands 0.467; under RGHC, 0.59; under RGNC, 0.716.
Under RGRC stands 0.798.
Regarding RGNN, the “one-hybrid fitness for binding parS DNA” value turned out to be 0.321.
In the case of RGEC it was 0.449; in that of RGAC, 0.584.
Turning to RGAQ, the “one-hybrid fitness for binding parS DNA” value is no more than 0.2.
Under RGHY stands no more than 0.2.
Take RGFC: the “one-hybrid fitness for binding parS DNA” value amounted to 0.454.
In the case of RGHR it was no more than 0.2; in that of RGWC, 0.504.

The values are drawn from a collection of fitness landscapes (doi:10.1016/j.celrep.2020.107928).
